The source made the active and inactive calls.

Experiment [1] concerns Plasmodium falciparum Sir2 (PF13_0152, Sir2A). Description: Plasmodium falciparum Sir2A binding compounds – biochemical, small-molecule microarray, 635 nm fluorescence, primary screen (AID 1098).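 Also: score merges spot fluorescence intensity with its signal-to-noise ratio.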 Conditions: fluorescence 635 nm, higher = more signal.
A short description of experiment [2]: probe aDKK1 binding to arrayed compounds – biochemical, biotinylated probe, 635/667 nm fluorescence, primary screen (AID 1099).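 Also: score merges 667nm spot fluorescence with signal to noise across triplicate slides.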 Conditions: small-molecule microarray, higher = more signal.
A short description of experiment [3]: probe aCHRDL2 binding to arrayed compounds – biochemical, biotinylated probe, 635/667 nm fluorescence, primary screen (AID 1100). The following applies: small-molecule microarray, higher = more signal.
Experiment [4] can be described thus: change in splice reporter luminescence, either direction, cell-based, HEK293, spliceosome inhibition project, primary screen (AID 1101).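 Also: HEK293 cells carrying a splicing-competent luciferase reporter gene; test concentration not given here.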 Conditions: HEK293 splicing luciferase reporter, 24 h, higher = more signal, called active from +8 up or from −8 down.
The target in experiment [5] is Fibroblast growth factor 10 (Homo sapiens) (UniProt O15520). Description: compounds binding fibroblast growth factor 10 – biochemical, small-molecule microarray, 635 nm fluorescence, primary screen (AID 1102). The following applies: FGF10 binding, fluorescence 635 nm, higher = more signal.
Fibroblast growth factor 10 (Homo sapiens), sequence (O15520 whole entry, looked up): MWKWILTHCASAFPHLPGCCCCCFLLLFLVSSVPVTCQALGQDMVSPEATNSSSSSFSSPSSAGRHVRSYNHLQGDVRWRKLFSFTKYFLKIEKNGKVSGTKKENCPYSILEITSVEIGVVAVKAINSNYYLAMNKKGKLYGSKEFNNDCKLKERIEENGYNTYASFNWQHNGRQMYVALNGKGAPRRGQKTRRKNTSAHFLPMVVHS
Experiment [6] has as its system glycogen synthase kinase-3 (GSK3A per assay name; protocol says GSK3B). Description: compounds binding glycogen synthase kinase-3 – biochemical, small-molecule microarray, 635 nm fluorescence, GSK3A, primary screen (AID 1103). Also: the record names both GSK3A and GSK3B. The following applies: fluorescence 635 nm, higher = more signal.
The target of experiment [7] is Epidermal growth factor receptor (Homo sapiens) (UniProt P00533). Briefly: compounds binding epidermal growth factor receptor – biochemical, small-molecule microarray, 635 nm fluorescence, primary screen (AID 1104).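 Also: score merges 667 nm emission intensity with spot signal to noise over triplicate slides.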 Conditions: EGFR binding, higher = more signal.
Epidermal growth factor receptor (Homo sapiens), sequence (P00533 whole entry, looked up): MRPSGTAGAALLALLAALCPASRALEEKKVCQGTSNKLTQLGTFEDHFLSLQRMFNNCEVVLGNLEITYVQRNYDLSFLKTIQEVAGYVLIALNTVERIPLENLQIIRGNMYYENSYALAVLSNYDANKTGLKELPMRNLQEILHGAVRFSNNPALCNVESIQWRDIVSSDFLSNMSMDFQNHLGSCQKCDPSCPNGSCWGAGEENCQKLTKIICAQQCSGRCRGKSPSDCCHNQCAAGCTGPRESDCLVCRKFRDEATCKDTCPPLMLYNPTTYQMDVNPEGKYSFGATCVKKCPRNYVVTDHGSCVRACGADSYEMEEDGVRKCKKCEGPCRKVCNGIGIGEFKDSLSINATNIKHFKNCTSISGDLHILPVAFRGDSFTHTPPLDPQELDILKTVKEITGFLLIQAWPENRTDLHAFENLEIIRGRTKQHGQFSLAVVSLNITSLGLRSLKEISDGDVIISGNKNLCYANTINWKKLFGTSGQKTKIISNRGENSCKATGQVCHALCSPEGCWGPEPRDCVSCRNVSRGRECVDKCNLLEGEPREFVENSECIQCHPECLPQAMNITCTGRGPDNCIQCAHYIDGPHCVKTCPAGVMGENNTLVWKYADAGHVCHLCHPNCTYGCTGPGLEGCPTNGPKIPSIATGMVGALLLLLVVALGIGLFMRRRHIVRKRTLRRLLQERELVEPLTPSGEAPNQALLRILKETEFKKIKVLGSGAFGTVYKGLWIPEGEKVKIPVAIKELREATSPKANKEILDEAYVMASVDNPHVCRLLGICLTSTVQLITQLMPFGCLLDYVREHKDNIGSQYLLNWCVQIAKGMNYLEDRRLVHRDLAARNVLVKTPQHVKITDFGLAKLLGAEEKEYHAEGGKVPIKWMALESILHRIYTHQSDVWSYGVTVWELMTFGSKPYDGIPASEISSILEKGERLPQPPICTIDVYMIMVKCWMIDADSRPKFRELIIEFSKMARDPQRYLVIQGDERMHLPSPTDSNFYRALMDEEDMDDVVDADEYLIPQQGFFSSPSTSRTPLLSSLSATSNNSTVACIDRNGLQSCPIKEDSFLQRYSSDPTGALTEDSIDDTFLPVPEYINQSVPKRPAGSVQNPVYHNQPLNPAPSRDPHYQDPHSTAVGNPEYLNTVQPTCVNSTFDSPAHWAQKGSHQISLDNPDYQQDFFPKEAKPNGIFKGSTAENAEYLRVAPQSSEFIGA
Experiment [8] concerns the target Follistatin-related protein 3 (Homo sapiens) (UniProt O95633). Briefly: compounds binding follistatin-related protein 3 – biochemical, small-molecule microarray, 635 nm fluorescence, primary screen (AID 1105).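 Also: score merges emission near 667 nm and signal to noise per printed spot across three slides.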 The following applies: FSTL3 binding, higher = more signal.
The target in experiment [9] is Dickkopf-related protein 1 (Homo sapiens) (UniProt O94907). Description: small molecules binding DKK1 protein – biochemical, small-molecule microarray, 635 nm fluorescence scan, primary screen (AID 1106).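 Also: score merges emission near 667 nm with signal to noise over three replicate slides.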 Conditions: higher = more signal.
Dickkopf-related protein 1 (Homo sapiens), sequence (O94907 whole entry, looked up): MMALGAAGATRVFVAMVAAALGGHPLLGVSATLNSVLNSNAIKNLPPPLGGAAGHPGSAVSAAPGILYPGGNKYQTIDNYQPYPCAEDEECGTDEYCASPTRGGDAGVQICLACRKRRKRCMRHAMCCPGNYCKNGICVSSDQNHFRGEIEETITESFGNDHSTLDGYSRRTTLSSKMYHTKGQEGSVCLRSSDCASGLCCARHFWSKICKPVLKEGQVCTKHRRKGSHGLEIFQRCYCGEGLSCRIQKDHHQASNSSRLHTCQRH
For experiment [10], the system named is Inhibin beta A chain (activin A). Briefly: small molecules binding activin A – biochemical, small-molecule microarray, 635 nm fluorescence scan, primary screen (AID 1107).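 Also: mouse activin A protein probed at 4.33 µg/mL on printed slides; score merges bound-protein fluorescence near 667 nm with spot signal-to-noise.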 Conditions: INHBA, higher = more signal.
The test system of experiment [11] is Human papillomavirus type 1a protein E7 (residues 44-93). Briefly: small molecules binding HPV E7 44-93 – biochemical, small-molecule microarray, residues 44-93, 635 nm fluorescence, primary screen (AID 1108).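 Also: E7 fragment applied at 1 µg/mL in TBST for 1 h at 4 C; score combines spot fluorescence with its signal to noise ratio.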 The following applies: fluorescence 635 nm, higher = more signal.
Experiment [12] can be described thus: hepatitis C replication reporter changes, two-sided – Huh7 cells, luciferase reporter, HCV replication inhibitor project, primary screen (AID 1109).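 Also: huh7 hepatoma cells harbouring a luciferase neomycin HCV replicon reporter; luciferase luminescence as measure of HCV replicon replication; test concentration not given here.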 Conditions: Huh7 HCV replicon luciferase reporter, 48 h; higher = more signal. (In general: In a reporter assay the amount or activity of a reporter protein is the signal.)
Experiment [13] has as its target Left-right determination factor 2 (Homo sapiens) (UniProt O00292). Briefly: small molecules binding LEFTY2 protein – biochemical, small-molecule microarray, 635 nm fluorescence scan, primary screen (AID 1110). The following applies: higher = more signal.
In experiment [14] the target is Calmodulin-1 (Homo sapiens) (UniProt P0DP23). Briefly: small molecules binding calmodulin-1 with EGTA – biochemical, small-molecule microarray, Cy5-labelled CALM1, profiling panel (AID 1111).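 Also: labelled calmodulin applied in Tris saline Tween buffer holding calcium plus EGTA and DTT.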 The following applies: Cy5-CALM1 binding fluorescence, higher = more signal.
The target is the same in experiment [15]. Description: small molecules binding Ca-loaded calmodulin-1 – biochemical, small-molecule microarray, Cy5-labelled CALM1, plus calcium, artefact control for SMM control-protein annotation, profiling panel (AID 1112).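 Also: score merges spot fluorescence with signal to noise from triplicate slides.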 Conditions: Cy5-CALM1 binding fluorescence, higher = more signal.
The nature of experiment [16]: probe aWnt5a binding to arrayed compounds – biochemical, biotinylated probe, 635/667 nm fluorescence, primary screen (AID 1113).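 Also: score merges 667 nm fluorescence intensity with signal-to-noise per printed feature.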 The following applies: small-molecule microarray, higher = more signal.
A short description of experiment [17]: probe aShh binding to arrayed compounds – biochemical, biotinylated probe, 635/667 nm fluorescence, primary screen (AID 1114).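 Also: probe is biotin-labelled aShh protein from a stem cell growth factor screen; measures binding of labelled protein to compounds printed on the slide; score merges feature fluorescence at 667 nm with signal-to-noise.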 Conditions: small-molecule microarray, higher = more signal.
Experiment [18] is described as follows: probe aNog binding to arrayed compounds – biochemical, biotinylated probe, 635/667 nm fluorescence, primary screen (AID 1115).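 Also: probe is biotinylated aNog protein used at 0.15 µg/mL for 1 h at 4 C; z-score combines 667 nm fluorescence of each spot with its signal to noise.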 Conditions: small-molecule microarray, higher = more signal.
The target in experiment [19] is Torsin-1A-interacting protein 1 (Homo sapiens) (UniProt Q5JTV8). Briefly: compound microarray binding of lysate hLAP1 – cell lysate, small-molecule microarray, COS7 lysate, 635/667 nm fluorescence, primary screen (AID 1116). Conditions: 635 nm fluorescence, higher = more signal.
Torsin-1A-interacting protein 1 (Homo sapiens), sequence (Q5JTV8 whole entry, looked up): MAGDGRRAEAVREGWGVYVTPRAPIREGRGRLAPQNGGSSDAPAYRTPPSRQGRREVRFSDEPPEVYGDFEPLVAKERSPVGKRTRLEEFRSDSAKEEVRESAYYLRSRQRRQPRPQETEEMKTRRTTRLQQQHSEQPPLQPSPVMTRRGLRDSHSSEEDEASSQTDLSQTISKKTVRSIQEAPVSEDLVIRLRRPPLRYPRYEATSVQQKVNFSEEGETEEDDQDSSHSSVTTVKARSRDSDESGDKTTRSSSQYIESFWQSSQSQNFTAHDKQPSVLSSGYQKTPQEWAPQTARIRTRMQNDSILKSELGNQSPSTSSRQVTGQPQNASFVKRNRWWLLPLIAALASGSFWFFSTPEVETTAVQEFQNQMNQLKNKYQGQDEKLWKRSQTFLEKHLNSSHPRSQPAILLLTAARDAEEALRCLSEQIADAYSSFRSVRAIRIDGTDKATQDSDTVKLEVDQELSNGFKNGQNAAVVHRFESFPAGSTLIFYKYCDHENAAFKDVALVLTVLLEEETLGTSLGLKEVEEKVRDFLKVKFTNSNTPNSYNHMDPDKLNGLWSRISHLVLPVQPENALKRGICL
The target in experiment [20] is Alpha-bungarotoxin (Bungarus multicinctus) (UniProt P60615). Description: compounds binding labelled alpha-BTX control protein – biochemical, small-molecule microarray, Alexa647 label, 635/667 nm fluorescence, artefact control for SMM control protein annotation, profiling panel (AID 1117). The following applies: alpha-BTX-A647 binding fluorescence, higher = more signal.
Alpha-bungarotoxin (Bungarus multicinctus), sequence (P60615 whole entry, looked up): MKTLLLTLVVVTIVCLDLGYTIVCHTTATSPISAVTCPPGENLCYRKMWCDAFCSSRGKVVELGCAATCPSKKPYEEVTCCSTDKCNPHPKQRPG

Left-right determination factor 2 (Homo sapiens), sequence (O00292 whole entry, looked up): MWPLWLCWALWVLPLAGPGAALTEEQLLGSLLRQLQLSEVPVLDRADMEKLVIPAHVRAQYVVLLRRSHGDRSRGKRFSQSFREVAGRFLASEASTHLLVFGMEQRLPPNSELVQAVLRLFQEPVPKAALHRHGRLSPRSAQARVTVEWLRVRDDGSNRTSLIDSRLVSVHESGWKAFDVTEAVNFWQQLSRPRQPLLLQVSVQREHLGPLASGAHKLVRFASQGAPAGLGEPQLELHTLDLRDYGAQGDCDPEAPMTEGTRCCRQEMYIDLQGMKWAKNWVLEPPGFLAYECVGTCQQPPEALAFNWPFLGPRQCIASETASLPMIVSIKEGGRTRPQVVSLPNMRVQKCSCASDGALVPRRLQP
Follistatin-related protein 3 (Homo sapiens), sequence (O95633 whole entry, looked up): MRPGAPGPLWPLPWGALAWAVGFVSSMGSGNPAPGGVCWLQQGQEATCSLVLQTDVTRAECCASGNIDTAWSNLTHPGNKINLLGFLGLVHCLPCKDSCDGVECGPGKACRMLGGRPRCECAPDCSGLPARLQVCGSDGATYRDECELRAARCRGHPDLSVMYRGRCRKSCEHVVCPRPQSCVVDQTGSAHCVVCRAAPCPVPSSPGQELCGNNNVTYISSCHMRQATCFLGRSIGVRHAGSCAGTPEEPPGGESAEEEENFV

Consider `COCCCNC(=O)[C@@]1(C)c2ccccc2C(=O)N(Cc2ccccc2)[C@H]1c1ccc(CO)cc1`, for which the composite z-score in experiment [1] was 1.43; in [2], -0.0769; in [3], 1.02; in experiment [5], -0.398; in [6], -0.595; in experiment [7] it was -0.848. Also, the composite z-score in experiment [8] was -1.03; in experiment [9], -1.76; in experiment [10], -0.79; in [11], 1.38; in [13], -2.9; in experiment [14], -0.652. The composite z-score in experiment [15] was -0.634; in experiment [16], -0.124; in experiment [17], 0.0284; in experiment [18] it was -0.255; in experiment [19] it was 1.64; in experiment [20], -0.564. Moreover, the z-score was -0.626 (inactive) in experiment [4] and -1.86 in experiment [12].
As to `[N-]=[N+]=NCc1ccccc1[C@@H]1OC(c2ccc(OCCCO)cc2)=N[C@]1(Cc1ccccc1)C(=O)O`, the composite z-score in [1] was 1.03; in experiment [2], 0.175; in experiment [3], 0.917; in experiment [5] it was 0.661; in experiment [6], 0.294; in experiment [7], -0.321. For the same compound, the composite z-score is -0.086 in experiment [8]; -0.617 in experiment [9]; 1.2 in [10]; 1.38 in experiment [11]; -0.252 in experiment [13]; 1.14 in experiment [14]. The composite z-score in experiment [15] is 0.518; in experiment [16] it was -0.0479; in experiment [17] it was 0.0711; in [18] it was -0.419; in experiment [19], 0.767; in [20], 0.865. For the same compound, the z-score was -0.013 (inactive) in experiment [4] and -0.297 in experiment [12].
As to `CC(C)(C)OC(=O)CC[C@]1(C(=O)NCC(O)CO)N=C(c2ccc(OCCCO)cc2)O[C@H]1c1ccccc1CN=[N+]=[N-]` (stereo not given in full), the composite z-score is 0.982 in experiment [1]; 1.27 in experiment [2]; 1.33 in experiment [3]; 1.5 in experiment [5]; 0.554 in experiment [6]; -0.256 in experiment [7]. Besides, the composite z-score was 0.676 in [8]; -0.0583 in experiment [9]; 0.487 in experiment [10]; 0.29 in experiment [11]; -0.167 in experiment [13]; 2.52 in experiment [14]. For the same compound, the composite z-score in experiment [15] was 0.909; in [16] it was 0.25; in experiment [17] it was 0.541; in experiment [18] it was -0.524; in experiment [19] it was 3.82; in experiment [20] it was 2.42. In addition, the z-score is 0.121 (inactive) in experiment [4] and 1.15 in experiment [12].
In the case of `COc1cc2c(cc1O)C(c1ccc(CN3CCCC3)cc1)N(Cc1sc3ccccc3c1Cl)CC2` (stereo not given), the composite z-score in [1] was 1.41; in [2] it was 0.0829; in experiment [3], 0.234; in experiment [5] it was 0.514; in experiment [6] it was -0.111; in [7], 0.521. For the same compound, the composite z-score turned out to be 0.988 in experiment [8]; 1.12 in experiment [9]; 1.35 in [10]; 0.573 in [11]; 0.82 in [13]; 0.26 in experiment [14]. The composite z-score in experiment [15] is -0.935; in experiment [16], -0.0036; in experiment [17] it was -0.0626; in experiment [18] it was 0.151; in [19] it was 0.0494; in experiment [20] it was 0.518. Besides, the z-score in experiment [4] is -0.478 (inactive); in experiment [12] it was -2.57.
For `COc1ccccc1CN1C(=O)c2ccccc2[C@](Cc2ccccc2I)(C(=O)NC2CC2)[C@@H]1c1ccc(CO)cc1`, the composite z-score was 1.58 in experiment [1]; -0.617 in experiment [2]; 0.042 in experiment [3]; 1.23 in experiment [5]; 1.33 in experiment [6]; 0.385 in experiment [7]. The composite z-score in experiment [8] was found to be 1.29; in experiment [9] it was 0.974; in [10], 0.154; in [11], 1.43; in [13], 0.471; in experiment [14], 0.654. For the same compound, the composite z-score in [15] was -0.265; in experiment [16] it was 0.0704; in experiment [17] it was 0.242; in [18], -0.354; in experiment [19], 1.69; in experiment [20] it was 1.38. Further, the z-score was 0.0417 (inactive) in experiment [4] and -1.93 in [12].
Consider `CC(c1ccccc1)C(O)C1C=CC2C(=O)N(c3ccccc3)C(=O)C2N1Nc1ccccc1F` (stereo not given), for which the composite z-score in experiment [1] was 0.308; in experiment [2], 0.535; in [3] it was 1.09; in experiment [5], 0.356; in experiment [6] it was 0.214; in [7], -0.0346. Moreover, the composite z-score in experiment [8] was 0.683; in [9], -0.526; in [10], 0.913; in experiment [11] it was 1.4; in experiment [13], 0.0648; in experiment [14], -0.32. Also, the composite z-score is -0.539 in experiment [15]; 0.0485 in [16]; -0.203 in experiment [17]; -0.453 in experiment [18]; 1.03 in experiment [19]; 0.667 in experiment [20]. For the same compound, the z-score in [4] was -1.02 (inactive); in experiment [12], -1.55.

The values above are taken from PubChem BioAssay.
